# Where two headings read alike, the source gives them in different places.
# What was measured:
# Set-up in all cases: species or system human, MV4-11 + K-562 + COLO205 + SK-N-BE2 + OVCAR-8
# IRAK3 = details: read-out: apparent Kd, n = 1
# PDGFRB = details: read-out: apparent Kd, n = 1
# AURKB = details: read-out: apparent Kd, n = 1
# CDC42BPA = details: read-out: apparent Kd, compound concentrations: 100 nM and 1000 nM (sheet 'Samples'), n = 1
# CDC42BPB = details: read-out: apparent Kd, n = 1
# CDC42BPG = details: read-out: apparent Kd, n = 1
# CDK2 = details: read-out: apparent Kd, compound concentrations: 100 nM and 1000 nM (sheet 'Samples'), n = 1
# CHEK1 = details: read-out: apparent Kd, n = 1
# EPHA5 = details: read-out: apparent Kd, n = 1
# PHKG2 = details: read-out: apparent Kd, n = 1
# RPS6KA4 = details: read-out: apparent Kd, n = 1
# STK10 = details: read-out: apparent Kd, n = 1
# TTK = details: read-out: apparent Kd, n = 1
# CAMKK2 = details: read-out: apparent Kd, n = 1
# EPHA4 = details: read-out: apparent Kd, n = 1
# PRKAG2 = details: read-out: apparent Kd, n = 1
# TNK2 = details: read-out: apparent Kd, n = 1
# CDK9 = details: read-out: apparent Kd, compound concentrations: 100 nM and 1000 nM (sheet 'Samples'), n = 1
# AURKA = details: read-out: apparent Kd; compound concentrations:100 nM and 1000 nM (sheet 'Samples'); n = 1
# [1] = compound concentrations:100 nM and 1000 nM (sheet 'Samples')
smiles,measurement,setting,value
COc1cc(Nc2nccc(N3CCC(NC(=O)c4cccc(NC(C)=O)c4)C3)n2)cc(OC)c1OC (stereo not shown) [GSK1379754A],potency estimated from few doses,"IRAK3; compound concentrations: 100 nM and 1000 nM (sheet 'Samples'), CATDS: 0.18683076270721999",372 nM
NC(=O)c1cc(-c2ccccc2)cc2c(C3CCNCC3)c[nH]c12 [GSK301362A],potency estimated from few doses,PDGFRB; [1],1630 nM
O=C(O)C(F)(F)F.O=C(O)C(F)(F)F.O=c1[nH]ccc2nc(N[C@@H]3CCCNC3)nc(Nc3ccc(S(=O)(=O)N4CCOCC4)cc3)c12.O=c1[nH]ccc2nc(N[C@@H]3CCCNC3)nc(Nc3ccc(S(=O)(=O)N4CCOCC4)cc3)c12 [GSK2177277A],potency estimated from few doses,"AURKB; compound concentrations: 100 nM and 1000 nM (sheet 'Samples'), CATDS: 9.0566947478628902E-3",373 nM
same,potency estimated from few doses,CDC42BPA; CATDS: 6.6693958930569E-3,1260 nM
same,potency estimated from few doses,"CDC42BPB; compound concentrations: 100 nM and 1000 nM (sheet 'Samples'), CATDS: 1.0245441654914001E-2",255 nM
same,potency estimated from few doses,"CDC42BPG; compound concentrations: 100 nM and 1000 nM (sheet 'Samples'), CATDS: 1.3688403769646499E-2",119 nM
same,potency estimated from few doses,CDK2; CATDS: 8.3972230361842193E-3,481 nM
same,potency estimated from few doses,"CHEK1; compound concentrations: 100 nM and 1000 nM (sheet 'Samples'), CATDS: 1.19973934343878E-2",166 nM
same,potency estimated from few doses,"EPHA5; compound concentrations: 100 nM and 1000 nM (sheet 'Samples'), CATDS: 6.3188743096270596E-3",1690 nM
same,potency estimated from few doses,"PDGFRB; compound concentrations: 100 nM and 1000 nM (sheet 'Samples'), CATDS: 3.6594692875912202E-2",18.3 nM
same,potency estimated from few doses,"PHKG2; compound concentrations: 100 nM and 1000 nM (sheet 'Samples'), CATDS: 8.6754793941291007E-3",430 nM
same,potency estimated from few doses,"RPS6KA4; compound concentrations: 100 nM and 1000 nM (sheet 'Samples'), CATDS: 8.4573730907670092E-3",470 nM
same,potency estimated from few doses,"STK10; compound concentrations: 100 nM and 1000 nM (sheet 'Samples'), CATDS: 9.0871108796095092E-3",369 nM
same,potency estimated from few doses,"TTK; compound concentrations: 100 nM and 1000 nM (sheet 'Samples'), CATDS: 6.1777236356659101E-3",1950 nM
c1ccc(-c2n[nH]cc2Nc2ccnc3ccccc23)nc1 [GW694077X],potency estimated from few doses,"IRAK3; compound concentrations: 100 nM and 1000 nM (sheet 'Samples'), CATDS: 9.0170551839232005E-2",57.6 nM
COC(=O)c1cccc(NC(=O)NC2CCN(c3ccnc(Nc4cc(OC)c(OC)c(OC)c4)n3)C2)c1 (stereo not shown) [GSK1379767A],potency estimated from few doses,"IRAK3; compound concentrations: 100 nM and 1000 nM (sheet 'Samples'), CATDS: 0.12620401960154601",1050 nM
CC(=O)N[C@@H](Cc1ccc(OP(=O)(O)O)cc1)C(=O)N[C@H]1CCC(=O)N2CCC[C@@H](C(=O)NCc3ccc(Cl)cc3)N2C1=O [RO0325308-000],potency estimated from few doses,CAMKK2; [1],1320 nM
same,potency estimated from few doses,CHEK1; [1],1950 nM
same,potency estimated from few doses,EPHA4; [1],843 nM
same,potency estimated from few doses,EPHA5; [1],770 nM
same,potency estimated from few doses,IRAK3; [1],1530 nM
same,potency estimated from few doses,PHKG2; [1],1880 nM
same,potency estimated from few doses,PRKAG2; [1],570 nM
same,potency estimated from few doses,TNK2; [1],51.7 nM
COc1cc[nH]c1/C=C1\C(=O)Nc2ccc(F)c(C#CC3(O)CCNCC3)c21.Cl [RO0282986-001],potency estimated from few doses,CDK2; CATDS: 1.26412371427807E-2,615 nM
same,potency estimated from few doses,CDK9; CATDS: 1.1942255869273499E-2,724 nM
same,potency estimated from few doses,"PDGFRB; compound concentrations: 100 nM and 1000 nM (sheet 'Samples'), CATDS: 1.1337273569473399E-2",850 nM
same,potency estimated from few doses,"PHKG2; compound concentrations: 100 nM and 1000 nM (sheet 'Samples'), CATDS: 1.06478310552471E-2",1050 nM
same,potency estimated from few doses,"RPS6KA4; compound concentrations: 100 nM and 1000 nM (sheet 'Samples'), CATDS: 2.8007008589504299E-2",111 nM
same,potency estimated from few doses,"TTK; compound concentrations: 100 nM and 1000 nM (sheet 'Samples'), CATDS: 9.4369633718921209E-3",1690 nM
CN(C)CCNC(=O)Nc1ccc(N(C)c2ccnc(Nc3ccc(CS(C)(=O)=O)cc3)n2)cc1.Cl [GW830900A],potency estimated from few doses,AURKA,893 nM
same,potency estimated from few doses,AURKB; [1],387 nM
same,potency estimated from few doses,PDGFRB; [1],1330 nM
same,potency estimated from few doses,TTK; [1],2150 nM
c1cnn2ncc(-c3ccnc(Nc4ccc5c(c4)OCCO5)n3)c2c1 [GW806290X],potency estimated from few doses,CDK9; CATDS: 6.9114282023058901E-2,99.5 nM
CC(C)Oc1ccc2c(-c3ccnc(Nc4ccc(N5CCN(C)CC5)cc4)n3)cnn2n1 [GW696155X],potency estimated from few doses,AURKA,602 nM
same,potency estimated from few doses,IRAK3; [1],464 nM
same,potency estimated from few doses,PDGFRB; [1],2040 nM
NCC(NC(=O)c1cc(-c2cn[nH]c2)c(-c2ccnc3[nH]ccc23)s1)c1ccccc1.NCC(NC(=O)c1cc(-c2cn[nH]c2)c(-c2ccnc3[nH]ccc23)s1)c1ccccc1.O=C(O)C(F)(F)F.O=C(O)C(F)(F)F (stereo not shown) [GSK1325775A],potency estimated from few doses,CDC42BPA; CATDS: 0.12802177694120001,75.6 nM
same,potency estimated from few doses,"CDC42BPB; compound concentrations: 100 nM and 1000 nM (sheet 'Samples'), CATDS: 0.23472145831324301",29.3 nM
same,potency estimated from few doses,"CDC42BPG; compound concentrations: 100 nM and 1000 nM (sheet 'Samples'), CATDS: 3.6567109546732701E-2",1070 nM
CNc1cc(-c2ccc3c(N)n[nH]c3c2)nc(N)n1 [GSK2224810A],potency estimated from few doses,PRKAG2; [1],1090 nM
Cc1n[nH]c2cc(Nc3ccnc(Nc4cccc(CN5CCOCC5)c4)n3)ccc12 [GW682569X],potency estimated from few doses,"IRAK3; compound concentrations: 100 nM and 1000 nM (sheet 'Samples'), CATDS: 0.17881857649065999",348 nM
O=C(O)C(F)(F)F.O=c1[nH]ccc2nc(N[C@@H]3CCNC3)nc(Nc3cc(Cl)cc(Cl)c3)c12 [GSK2188764A],potency estimated from few doses,CDC42BPB; [1],1870 nM
same,potency estimated from few doses,CDC42BPG; [1],556 nM
same,potency estimated from few doses,CHEK1; [1],711 nM
same,potency estimated from few doses,PHKG2; [1],786 nM
same,potency estimated from few doses,PRKAG2; [1],632 nM
same,potency estimated from few doses,RPS6KA4; [1],472 nM
same,potency estimated from few doses,STK10; [1],992 nM
CS(=O)(=O)CCn1c(=O)c(Oc2ccc(F)cc2F)cc2cnc(NC3CCOCC3)nc21 [RO5027956-000],potency estimated from few doses,CAMKK2; [1],1270 nM
same,potency estimated from few doses,CHEK1; [1],1500 nM
same,potency estimated from few doses,EPHA4; [1],896 nM
same,potency estimated from few doses,EPHA5; [1],751 nM
same,potency estimated from few doses,PRKAG2; [1],497 nM
same,potency estimated from few doses,STK10; [1],2320 nM
same,potency estimated from few doses,TNK2; [1],521 nM
O=C1N=C(NCc2ccccc2Br)S/C1=C\c1ccc2ncccc2c1 [RO4506918-000],potency estimated from few doses,"CDC42BPG; compound concentrations: 100 nM and 1000 nM (sheet 'Samples'), CATDS: 7.9298685313138301E-2",1370 nM
Cl.Cn1cc(C2=C(c3c4n(c5ccccc35)CCNC4)C(=O)NC2=O)c2ccccc21 [RO0318365-001],potency estimated from few doses,"EPHA5; compound concentrations: 100 nM and 1000 nM (sheet 'Samples'), CATDS: 5.66388945901121E-2",1210 nM
O=C1N=C(N[C@H](CO)c2ccccc2)S/C1=C\c1ccc2ncccc2c1 [RO4554339-000],potency estimated from few doses,CDC42BPA; CATDS: 8.0851127030257999E-2,2180 nM
Cl.Cn1c(=O)c(Cc2ccccc2F)cc2cnc(NC3CCOCC3)nc21 [RO3305377-001],potency estimated from few doses,"CAMKK2; compound concentrations: 100 nM and 1000 nM (sheet 'Samples'), CATDS: 1.7496919808973301E-2",1640 nM
same,potency estimated from few doses,"EPHA4; compound concentrations: 100 nM and 1000 nM (sheet 'Samples'), CATDS: 2.0796665862367499E-2",1010 nM
same,potency estimated from few doses,"EPHA5; compound concentrations: 100 nM and 1000 nM (sheet 'Samples'), CATDS: 2.9701717682633799E-2",481 nM
same,potency estimated from few doses,"PRKAG2; compound concentrations: 100 nM and 1000 nM (sheet 'Samples'), CATDS: 2.6904980441579199E-2",578 nM
same,potency estimated from few doses,"TNK2; compound concentrations: 100 nM and 1000 nM (sheet 'Samples'), CATDS: 3.6301330504794102E-2",342 nM
O=C(Nc1n[nH]c2nc(-c3ccccc3O)ccc12)C1CC1 [SB-711880],potency estimated from few doses,AURKA,286 nM
same,potency estimated from few doses,CHEK1; [1],967 nM
same,potency estimated from few doses,PHKG2; [1],1550 nM
same,potency estimated from few doses,STK10; [1],1200 nM
same,potency estimated from few doses,TNK2; [1],517 nM

# From article PMC11062922 (Nature Chemical Biology, 2023)
